The text below walks through data of PubChem BioAssay (NCATS).

Values joined by “and” are separate entries in the source; they are usually repeats but may differ in a detail not shown here. Identical values can stand only once. Records with an inconclusive call do not appear. Active and inactive are the calls of the source. The call rests on the fitted dose curve; in most records, active means well fitted curve in the direction sought with a large enough effect; inconclusive means small, poorly fitted or top-dose-only effect, or another doubt; inactive means no such curve, though single readings can be large; an effect the other way counts as inactive or inconclusive.

Assay [1] is described as follows: Identifying Small Molecule Inhibitors of Pancreatic Cancer Stem Cells (A2780, Spheroid) (AID 1259357).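 Further: compound exposure lasted 48 h before the ATP luminescence read.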 The note with it: Potency: A2780 spheroid viability; series mostly up to 46.1 µM. In outline:
(§1)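 After a 4 h attachment period, compounds were pinned into wells and cultures held 48 h under standard incubator conditions. Viability was then measured as CellTiter-Glo luminescence following 10 min at room temperature.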

Assay [2] can be described thus: Identifying Small Molecule Inhibitors of Pancreatic Cancer Stem Cells (SN12C, Adherent) (AID 1259358).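 Further: cell survival measured after 48 h of compound exposure.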 The note with it: viability/growth inhibition; series mostly up to 46.1 µM. In outline:
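Adherent (2D) versus sphere (3D) formats; spheres generated 14 d in SCM beforehand. Compound transferred by pin tool after 4 h, 48 h incubation, CellTiter-Glo endpoint.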

Assay [3] can be described thus: Identifying Small Molecule Inhibitors of Pancreatic Cancer Stem Cells (SN12C, Spheroid) (AID 1259360). The note with it: Potency: SN12C spheroid viability; series mostly up to 46.1 µM. In outline:
as §1

Assay [4] in a line: P-glycoprotein substrates identified in KB-3-1 adenocarcinoma cell line, qHTS therapeutic library screen (AID 1346986). Further: nearly all actives have a fitted effect of over 60% in size.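 Further: potency is for cytotoxicity meaning loss of cell viability.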 The conditions noted are these: KB-3-1 parental cells viability, CellTiter-Glo, 72 h; series mostly up to 44.5 µM. In outline:
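Counter-screen: cherry-picked hits retested in the KB pair and in HEK-293 pcDNA/MDR-19 cells ± tariquidar. Primary screen used 72 h CellTiter-Glo viability in KB-3-1 and KB-8-5-11.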

A short description of assay [5]: P-glycoprotein substrates identified in KB-8-5-11 adenocarcinoma cell line, qHTS therapeutic library screen (AID 1346987). Further: nearly all actives have a fitted effect of over 65% in size. The note with it: KB-8-5-11 (P-gp overexpressing) viability, CellTiter-Glo, 72 h; series mostly up to 44.5 µM. Summed up: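 P-gp-mediated resistance screen: KB-8-5-11 cells treated 72 h with compounds in dose-response. CellTiter-Glo viability.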
(In qHTS, concentration-response curves come from the screen itself.)

Assay [6] can be described thus: Identifying Small Molecule Inhibitors of Pancreatic Cancer Stem Cells (Panc1, Spheroid) (AID 1259359).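 Further: compound exposure lasted 48 h before reading.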 The note with it: Panc1 spheroid cancer stem cell viability. Summed up: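 Monolayer and spheroid cultures are compared. Spheroids form over 14 days in stem cell medium on hydrogel-coated low-attachment plates, then are exposed to compound for 48 h before CellTiter-Glo luminescence.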
Potency means the concentration at half of the fitted maximal effect.

As for `CC(C)(C)c1cc(C(=O)O)c(NC(=O)Nc2ccc3[nH]ncc3c2)s1`, the Potency entry in assay [1], in assay [2], in assay [3], in assay [4] and in assay [5] was “inactive” each time.
For the compound `COc1cc(N2CCC(N3CCN(C)CC3)CC2)ccc1Nc1ncc(Cl)c(Nc2ccccc2S(=O)(=O)C(C)C)n1`, the Potency was 18.7 µM (active) in assay [2], 0.418 µM (active) in assay [6], 20.9 µM (active) in assay [3] and 0.651 µM (active) in assay [5].
As for `CN1CCN(CCOc2cc(OC3CCOCC3)c3c(Nc4c(Cl)ccc5c4OCO5)ncnc3c2)CC1`, the Potency result in assay [1] and in assay [5] was “inactive” each time. Also, the Potency in assay [2] was 1.87 µM (active); in assay [3] it was 18.7 µM (active).
On to `CC(C)(C(=O)NCC(F)(F)C(F)(F)F)C(=O)N[C@@H]1C(=O)Nc2ccccc2-c2ccccc21`, for which the Potency result in assay [2], in assay [3], in assay [4] and in assay [5] was “inactive” each time. In assay [6], the Potency was 0.0015 µM (active).
On to `O=c1cc(-c2cccc3c2Sc2ccccc2S3)oc(N2CCOCC2)c1`, for which the Potency result in assay [4] and in assay [5] was “inactive” throughout.
As to `CC[C@@H]1C=C(C)C[C@H](C)C[C@H](OC)[C@H]2O[C@@](O)(C(=O)C(=O)N3CCCC[C@@H]3C(=O)O[C@H](C(C)=C[C@@H]3CC[C@H](Cl)[C@H](OC)C3)[C@H](C)[C@@H](O)CC1=O)[C@H](C)C[C@H]2OC`, the Potency entry in assay [4] and in assay [5] was “inactive” in each case.
As to `O=C(Nc1c(Cl)cncc1Cl)c1ccc(OC(F)F)c(OCC2CC2)c1`, the Potency result in assay [4] and in assay [5] was “inactive” each time.
For the compound `CN(C)Cc1ccc(-c2nc3cccc4c3n2CCNC4=O)cc1`, the Potency result in assay [3] and in assay [5] was “inactive” each time.
For `CO[C@H]1C=CC=C(C)C(=O)NC2=CC(=O)C(NCCN(C)C)=C(C[C@@H](C)C[C@H](OC)[C@@H](O)[C@@H](C)C=C(C)[C@@H]1OC(N)=O)C2=O`, the Potency was 0.0935 µM (active) in assay [2], 0.0059 µM (active) in assay [3] and 7.43 µM (active) in assay [5].
Turning to `O=C(N[C@@H](c1ccccc1)[C@@H]1CCCCN1)c1cccc(C(F)(F)F)c1Cl`, the Potency result in assay [2], in assay [3] and in assay [5] was “inactive” in each case.
In the case of `O=c1ccn([C@@H]2O[C@H](CO)[C@H](O)[C@H]2O)c(=O)[nH]1`, the Potency entry in assay [4] and in assay [5] was “inactive” throughout.
Turning to `COc1cccc2c1CCCC2CCCN1CCN(C2CCCCC2)CC1` (stereo unspecified), the Potency in assay [2] is 16.6 µM (active).
For the compound `CCOC(=O)C1=C(N)Oc2ccc(Br)cc2C1C(C#N)C(=O)OCC` (stereo unspecified), the Potency entry in assay [4] and in assay [5] was “inactive” throughout.
Take `COc1ccc(C2CC(c3ccccc3)=NN2c2ccc(S(N)(=O)=O)cc2)cc1` (stereo unspecified): the Potency result in assay [2] and in assay [3] was “inactive” each time.
For the compound `Cc1ccc(Nc2cc(-c3cccc(N4C(=O)c5ccccc5C4=O)c3)ncn2)cc1NS(C)(=O)=O`, the Potency result in assay [4] and in assay [5] was “inactive” throughout.
Consider `CNC(=O)c1ccc2cc(C3(O)CCn4cncc43)ccc2c1` (stereo unspecified), for which the Potency entry in assay [4] and in assay [5] was “inactive” in each case.
For `CN(C)CCC=C1c2ccccc2COc2ccc(CC(=O)O)cc21`, the Potency result in assay [4] and in assay [5] was “inactive” in each case.
Consider `Nc1ncnc2c1ncn2[C@@H]1O[C@H](CO)C[C@@H]1O`, for which the Potency result in assay [4] was “inactive”.
For the compound `O=c1cc(N2CCOCC2)oc2c(-c3cccc4c3sc3ccccc34)cccc12`, in assay [1], the Potency was 26.4 µM (active). The Potency entry in assay [4] and in assay [5] was “inactive” in each case.
Consider `COc1ncc(-c2ccc3nccc(-c4ccnnc4)c3c2)cc1NS(=O)(=O)c1ccc(F)cc1F`, for which the Potency was 0.132 µM (active) in assay [1]; 0.0074 µM (active) in assay [6]; 2.96 µM (active) and 29.1 nM (active) in assay [5]. The Potency entry in assay [2] was “inactive”.
Consider `CO[C@@H](C(=O)N1Cc2[nH]nc(NC(=O)c3ccc(N4CCN(C)CC4)cc3)c2C1)c1ccccc1`, for which the figures for the Potency in assay [2] and in assay [4] were 0.743 µM (active) and 1.3 µM (active), respectively. Further, the Potency result in assay [3] is “inactive”.
For `CC(=O)O[C@]1(C(C)=O)CC[C@@H]2[C@@H]3C[C@H](C)C4=CC(=O)CC[C@]4(C)[C@H]3CC[C@@]21C`, the Potency result in assay [4] and in assay [5] was “inactive” in each case.
For `CS(=O)c1ccc(-c2nc(-c3ccc(F)cc3)c(-c3ccncc3)[nH]2)cc1` (stereo unspecified), the Potency result in assay [2], in assay [3], in assay [4] and in assay [5] was “inactive” throughout.
For the compound `Nc1ncnc2ccccc12`, the Potency result in assay [4] and in assay [5] was “inactive” in each case.
On to `COc1cc(N2CCC(N3CCN(C)CC3)CC2)ccc1Nc1ncnc(Nc2ccccc2S(=O)(=O)C(C)C)n1`, for which the Potency in assay [4] is 10.3 µM (active); in assay [5], 5.9 µM (active) and 9.2 µM (active).
Consider `CO[C@H]1C[C@@H]2CC[C@@H](C)[C@@](O)(O2)C(=O)C(=O)N2CCCC[C@@H]2C(=O)O[C@H]([C@H](C)C[C@@H]2CC[C@H](OCCO)[C@H](OC)C2)CC(=O)[C@H](C)C=C(C)[C@@H](O)[C@@H](OC)C(=O)[C@H](C)C[C@H](C)C=CC=CC=C1C`, for which the Potency in assay [2] is 18.7 µM (active); in assay [6] it was 26.4 µM (active); in assay [5], 3.32 µM (active).
`O=C(Nc1ccccc1-c1cn2c(CN3CCNCC3)csc2n1)c1cnc2ccccc2n1`: the Potency result in assay [1] was “inactive”. Further, the Potency in assay [5] was 26.4 µM (active).
